Among all 330,000 compounds or so, about 1,300 (0.39%) were called active. The list comes from a sample in which actives are over-represented; it also holds similar structures and randomly drawn compounds. A number with no mark means an inactive call.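 Rule for the calls: active = inhibition of 50% or more; inactive = inhibition below 50%.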
Assay: blockers of yeast NLRP3/ASC/caspase-1 reporter – luminescence, uHTS, primary screen (AID 2825);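 note: plate controls were induced DMSO wells for no effect and uninduced yeast grown without galactose for full effect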
Conditions: Yeast reconstituted NLRP3/ASC/caspase-1, beta-gal luminescence, 24 h; at 10 µM; active compounds read high

In order of falling inhibition:
1. CCc1noc(C)c1C(=O)Nc1nc(-c2ccccc2)cs1  45.9%
2. CCOc1cc(/C=N/NC(=O)OC)ccc1OCCSc1ccc(Cl)cc1  33.5%
3. CC(=O)O[C@H]1CC[C@@]2(C)[C@@H](CC[C@@H]3[C@@H]2CC[C@]2(C)[C@@H](C(C)(C)O)C[C@@H]32)C1  32.9%
4. CC(=O)N1CCN(CCN=CC2=C(O)CC(C)(C)CC2=O)CC1  32.1%
5. O=C1CC(c2ccccc2)CC(O)=C1C=NCCN1CCOCC1 (stereo not drawn)  29.8%
6. O=C(/C=C/c1ccc(OCc2c(F)cccc2Cl)cc1)N1CCOCC1  28.2%
7. CCN(CC)c1ccc(/C=N/NC(=O)c2cnccn2)c(O)c1  27.9%
8. CCC(=O)c1cc(F)ccc1OCC(=O)Nc1ccc2c(c1)OCCO2  26.6%
9. CC1CC(C)CN(S(=O)(=O)c2cccc3nonc23)C1 (stereo not drawn)  25%
10. CCc1ccc(NC(=O)NC(C)c2ccc3c(c2)OCO3)cc1 (stereo not drawn)  24.3%
11. O=C(COc1ccc(Br)cc1F)NC1CCN(Cc2ccccc2)CC1  23%
12. CCOC(=O)c1c(C)[nH]c(C(=O)OCC(=O)c2ccc(OC)cc2OC)c1C  22.6%
13. Cc1cc(C(=O)COc2ccccc2Cl)c(C)n1C1CC1  21.7%
14. O=C(CCC(=O)OCc1ccc(Cl)cc1)Nc1ccccc1  21%
15. COCCNC(=O)c1ccc2nc(Cc3ccc(OC)c(OC)c3)oc2c1  20.9%
16. CN(C)CCCNC(=O)/C=C/c1ccc(OCc2c(F)cccc2Cl)cc1  20.8%
17. O=C(CC(Cc1ccccc1)C(=O)O)NCCc1ccc2c(c1)OCO2 (stereo not drawn)  20.5%
18. CC1CCN(S(=O)(=O)c2ccc3[nH]c(=O)ccc3c2)CC1  18.1%
19. CC(=O)c1c(C)[nH]c(C(=O)COc2ccc3c(C)cc(=O)oc3c2)c1C  17.5%
20. O=C(NCC1CCCO1)c1ccc(S(=O)(=O)Nc2ccc(F)cc2)cc1 (stereo not drawn)  16.8%
21. CCN(CC)CCCSc1nc2ccccc2s1  15.5%
22. Cc1cc(C)nc(N/N=C/c2c(CO)cnc(C)c2O)n1  15.2%
23. O=C(O)CC1=C(Nc2ccccc2)C(=O)N(c2ccccc2)C1c1ccc(Cl)cc1 (stereo not drawn)  15%
24. CCOC(OCC)c1ccc(/C=C\c2nccc(N)n2)cc1  14.7%
25. CC(NC(=O)c1cc2cc(Cl)ccc2oc1=N)c1ccccc1 (stereo not drawn)  14.4%
26. COC(=O)c1ccc(S(=O)(=O)NCc2ccccc2)n1C  14.2%
27. CC(C)(C)NC(=O)CN(C(=O)c1ccc(Cl)nc1)c1cccc2ccccc12  13.4%
28. Cc1ccccc1S(=O)(=O)Cc1ccc(C(=O)NCCN2CCCCC2C)o1 (stereo not drawn)  13.3%
29. CCCCCCCCCCCC(=O)O  12.3%
30. CN1CCN(c2ccc(S(=O)(=O)N3CCOCC3)cc2NC(=O)CCc2ccccc2)CC1  12.1%
31. Cc1cccc(C(=O)OC(C)C(=O)NC2CCCc3ccccc32)c1O (stereo not drawn)  11.6%
32. O=C(Cn1ccc2cc(S(=O)(=O)N3CCCC3)ccc21)NCc1ccccc1  11.6%
33. COC(=O)c1cc(S(=O)(=O)NC2CCN(Cc3ccccc3)CC2)cn1C  11.4%
34. COc1cc(NC(=O)CN2C(=O)NC(C)(c3ccc(OC(F)F)cc3)C2=O)cc(OC)c1OC (stereo not drawn)  11.2%
35. O=C(OCc1cc2ccccc2[nH]c1=O)c1cccnc1  11.2%
36. CSc1ncnc2sc(C)c(C)c12  11.2%
37. COc1ccc(CCNS(=O)(=O)c2ccc(Cl)s2)cc1OC  11%
38. COCCN1CCn2c(nc3cc(NS(C)(=O)=O)ccc32)C1  10.9%
39. Cc1cc(C(=O)OCC(=O)Nc2nccs2)c2ccccc2n1  10.4%
40. Cc1noc(C)c1CSCC(=O)Nc1nc2ccc(Oc3ccccc3)cc2s1  9.07%
41. Cc1ccc(NS(=O)(=O)c2cccs2)cc1S(=O)(=O)N1CCCCCC1  8.88%
42. CCn1nc(C)c(NC(=O)/C=C/c2ccc(OC)c(COc3ccc(Br)cc3)c2)c1C  7.05%
43. Cc1ccnc(-n2sc3ccccc3c2=O)n1  6.74%
44. N#C/C=C(/c1ccc(F)cc1)N1CCOCC1  6.72%
45. CC(Sc1ccccc1F)C(=O)Nc1cccc(S(=O)(=O)N2CCOCC2)c1 (stereo not drawn)  6.56%
46. Cc1sc2ncnc(Sc3nc4ccccc4s3)c2c1C  6.48%
47. C=C(C)c1cccc(C(C)(C)NC(=O)NCCN(CC)CC)c1  5.58%
48. COCCNC(=S)N1CCN(C)CC1  5.02%
49. O=C(Nc1cc(S(=O)(=O)N2CCCCC2)ccc1Cl)C1COc2ccccc2O1 (stereo not drawn)  4.78%
50. CCN(CC(=O)Nc1ccc(NC(C)=O)cc1)C(=O)CSC(=S)N1CCCC1  4.68%
51. C=CCC1(CC=C)CCCN1C(=O)CC1C(=O)NCCN1Cc1ccccc1OC (stereo not drawn)  4.65%
52. CCCCNC(=O)C1(O)c2ccccc2NC(=O)N1c1ccc(Cl)cc1 (stereo not drawn)  3.8%
53. O=C(CCC(=O)c1cccs1)Nc1nc2ccccc2s1  3.03%
54. Cc1sc2c(c1C)c(=O)n(-c1ccccc1)c1nncn21  2.84%
55. CC(C)C[C@H](NC(=O)NCCc1ccc(Cl)cc1)C(=O)O  2.68%
56. COc1cc(NC(=O)C2=CC(c3ccco3)=NS(=O)(=O)N2C)cc(OC)c1OC  2.53%
57. COc1ccc(Oc2coc3cc(OC(=O)c4cncc(Br)c4)ccc3c2=O)cc1  2.36%
58. O=c1[nH]c(CCl)nc2cc(-c3ccc(Cl)cc3)sc12  2.25%
59. O=C(NC1CCC(O)CC1)c1ccccc1OCc1ccc(F)cc1 (stereo not drawn)  1.97%
60. Cc1ccc2[nH]c3c(=O)n(CC(=O)NCCc4ccc(Cl)cc4)ncc3c2c1  1.78%
61. COc1ccc(C2Nc3ccccc3C(=O)N2c2ccc(Cl)cc2)cc1Cn1cc([N+](=O)[O-])cn1 (stereo not drawn)  1.4%
62. OCCC1CN(Cc2cnc(-c3ccccc3)s2)CCN1CCc1ccccc1 (stereo not drawn)  1.33%
63. Cc1nc2nc(CSc3nc4ccccc4s3)cc(=O)n2[nH]1  1.14%
64. COc1cc(N2C(=O)c3ccccc3C2=O)c(Cl)cc1C(=O)OCC(=O)N1CCOCC1  -0.245%
65. COCCNC(=O)CCCn1c(=O)c2ccccc2n(Cc2cccc([N+](=O)[O-])c2)c1=O  -0.805%
66. CC(=O)C12CC(C)=C(C)CC1CC1C3CCC4=CC(=O)CCC4(C)C3CCC12C (stereo not drawn)  -1.41%
67. Cc1ccc(C(c2sc3nc(C)nn3c2O)N2CCN(c3ccccc3)CC2)cc1 (stereo not drawn)  -2.77%
68. COCCn1c(=O)[nH]c2cc(C(=O)NCc3cccnc3)ccc2c1=O  -3.21%
69. Cc1cc(NC(=O)CN2C(=O)NC(C)(CCc3ccccc3)C2=O)no1 (stereo not drawn)  -3.27%
70. Cc1ccc(C)c(N2CCN(C(=O)Cn3ncn4cccc4c3=O)CC2)c1  -5.29%
71. O=C1C=CN2CCCC2CC1 (stereo not drawn)  -5.59%

With CCCCCCC12CCC(C(=O)O)(CC1)CC2 the inhibition was 54.3% (active).
In the case of O=[N+]([O-])c1c(NCCO)cc(Sc2nc3ccccc3s2)c2nonc12, the inhibition is reported as 55.2% (active).
For CCN(CC)c1ccc(/C=N/Nc2nc(C)cc(C)n2)c(O)c1, the inhibition was 58.1% (active).
With O=C(Oc1c(-c2ccco2)oc2ccccc2c1=O)c1cccnc1 the inhibition was 54.3% (active).
With CCOC(=O)c1c(C)[nH]c(C(=O)COc2ccc3c(c2)OCO3)c1C the inhibition was 79.9% (active).
In the case of Cc1ccnc(Nc2nc3ccccc3s2)n1, the inhibition is reported as 53.7% (active).
In the case of O=C1C=C(c2ccc(Cl)cc2)C(=O)N1Nc1ccccc1, the inhibition is reported as 74.6% (active).
With CCc1noc(C)c1C(=O)Nc1nc2ccc(OC)cc2s1 the inhibition was 70.8% (active).
In the case of CN=C1C=C/C(=N/N=c2\ccn(O)cc2C)C=C1C, the inhibition is reported as 57.6% (active).
For CC(=O)[C@@]12O[C@@H]1C[C@H]1[C@@H]3CC[C@H]4C[C@@H](O)CC[C@]4(C)[C@H]3CC[C@@]12C, the inhibition was 58.4% (active).
In the case of CC(=NCc1ccc2c(c1)OCO2)C1=C(O)c2ccccc2C1=O, the inhibition is reported as 57.8% (active).
For Cc1cc(C(=O)COc2ccc(Br)cc2F)c(C)n1C1CC1, the inhibition was 58.4% (active).
With CC(C)C(=O)N1CCN(CCN=CC2=C(O)CC(c3ccco3)CC2=O)CC1 (stereo not drawn) the inhibition was 60.8% (active).
With COCCCNC(=O)/C=C/c1ccc(OCc2c(F)cccc2Cl)cc1 the inhibition was 50.9% (active).
With CCCNc1ncnc2sc(C)c(C)c12 the inhibition was 55.9% (active).
In the case of O=[N+]([O-])/C=C/c1ccc2c(ccn2Cc2ccccc2)c1, the inhibition is reported as 92.3% (active).
With CC1(C)CCSC(/C=C/c2ccccc2)=N1 the inhibition was 85.7% (active).
